# PubChem BioAssay AID588742 (Southern Research Specialized Biocontainment Screening …, 2011)
# Out of some 1,800 compounds screened, about 410 (23%) were called active. No rule for the calls is given here. A selection follows. Entries with a potency or affinity are not part of this list.
# Experiment: viability of Vero cells under compound – cytotoxicity control for flavivirus capping enzyme inhibitors (AID 588742)
# Conditions: cytotoxicity counter-screen; series mostly up to 40 µM
row,SMILES,outcome
1,CCc1ccc(S(=O)(=O)Nc2ccc(O)c3ccccc23)cc1,inactive
2,N#C/C(=C\c1ccccc1)C(=O)NNS(=O)(=O)c1cccc([N+](=O)[O-])c1,inactive
3,Cc1nnc(SCC2=C(C(=O)O)N3C(=O)C(NC(=O)c4cccc(F)c4F)C3SC2)s1 (stereo not given),inactive
4,CC1(OC(=O)CCc2ccccc2)C(=O)C=C2C=C(c3ccc(C#N)cc3)N(Cc3ccccc3)C=C2C1=O (stereo not given),inactive
5,O=C1NN(c2cccc(Br)c2)C(=O)/C1=C/c1ccc(-c2cc([N+](=O)[O-])ccc2O)o1,inactive
6,Cc1ccc([C@@H]2CC=C(C(=O)O)[C@H](c3ccc(Br)cc3)N2S(=O)(=O)c2ccccc2C)cc1,inactive
7,CCCc1cc(=O)oc2c(CN3CCCC3)c(O)c(Cl)cc12,inactive
8,Cc1ccc(CSc2nnc3c(n2)OC2(Nc4ccccc4-3)C(=O)Nc3ccc(F)cc32)cc1 (stereo not given),inactive
9,CCN(CCCNC(=O)CCc1nc(-c2ccc(OC)cc2)no1)c1cccc(C)c1,inactive
10,CCN(CC)c1ccc(C2C3CCCCC3(O)CCN2CC(=O)N2CCCCC2)cc1 (stereo not given),inactive
11,CCN(/N=C/c1ccc(N(C)C)cc1)c1nc2ccccc2[nH]1,inactive
12,COc1ccccc1NS(=O)(=O)c1ccc(N/N=C/c2ccccc2OCC(=O)O)c([N+](=O)[O-])c1,inactive
13,O=C1NN(c2cccc(Br)c2)C(=O)/C1=C\c1ccccc1,inactive
14,N#CC1C(=O)c2ccccc2C1c1ccccc1 (stereo not given),inactive
15,CCCCCCn1c(=O)c(-c2ccccc2)c(O)c2ccccc21,inactive
16,COc1ccc(S(=O)(=O)CC(=O)c2cc3cc(Br)ccc3oc2=O)cc1,inactive
17,CCOc1ccc(/C=C/c2[nH]c(=O)[nH]c(=O)c2[N+](=O)[O-])cc1,inactive
18,COc1ccc(OC)c(/C=C2\SC(=S)N(NS(=O)(=O)c3ccc(C)cc3)C2=O)c1,inactive
19,O=C(CC(Nc1ccccc1Cl)C(=O)O)c1ccccc1 (stereo not given),inactive
20,CCCOC(=O)c1c(NC(=O)C2C3C=CC(C3)C2C(=O)O)sc2c1CCC(C)C2 (stereo not given),inactive
21,N#CCC(=O)N/N=C/c1ccc(OCC(=O)Nc2ccc(F)cc2)cc1,inactive
22,COC(=O)C1=C(C(=O)OC)C(c2ccccc2O)c2sc(=O)[nH]c2S1 (stereo not given),inactive
23,O=c1[nH]c(/C=C\c2ccc(O)c(O)c2)nc(O)c1[N+](=O)[O-],inactive
24,Cc1c(N2C(=O)/C(=C3\C(=O)N(CC(=O)O)c4ccccc43)SC2=S)c(=O)n(-c2ccccc2)n1C,inactive
25,Cc1c(N=C2C=C(Br)C(=O)C(Br)=C2)c(=O)n(-c2ccccc2)n1C,inactive

row,SMILES,outcome
1,COc1ccccc1/C=C1\SC(=S)N(NS(=O)(=O)c2ccccc2)C1=O,inactive
2,COc1ccc(S(=O)(=O)Nc2cc3c4c(c2)C(C)C(=O)N4CCC3)cc1OC (stereo not given),inactive
3,CC(=O)N1CCN(c2ccc(NCc3cccc(C)c3)cc2)CC1,inactive
4,N#C/C(=C\c1ccc(C#N)cc1)C(=O)c1ccccc1,inactive
5,O=C1C(=NO)CCc2ccccc21,inactive
6,O=C1c2ccccc2C(=O)c2c1cccc2N(CCO)CCO,inactive
7,CCn1c2ccccc2c2cc(NC(=O)c3ccc(Br)o3)ccc21,inactive
8,CCCCCCSc1nc(O)c(C2OC(=O)c3c2ccc(OC)c3OC)c(=O)n1-c1ccccc1 (stereo not given),inactive
9,c1cc2c(cc1NC1CCCCCC1)OCO2,inactive
10,O=C(O)c1[nH]c2ccccc2c1C(c1cc(Cl)cc([N+](=O)[O-])c1O)c1c(C(=O)O)[nH]c2ccccc12,inactive
11,O=C(O)c1cc(N/N=C/c2ccc(-c3ccccc3)cc2)ccc1Cl,inactive
12,O=C(O)CN1C(=O)/C(=C\c2cc([N+](=O)[O-])ccc2OCc2ccccc2Cl)SC1=S,inactive
13,O=C(O)CN1C(=O)/C(=C\c2ccccc2OCc2ccccc2)SC1=S,inactive
14,O=C(O)CN1C(=O)/C(=C\c2ccccc2OCc2ccc(Cl)cc2)SC1=S,inactive
15,O=C(O)CCCN1C(=O)/C(=C\c2ccccc2OCc2ccccc2)SC1=S,inactive
16,CC1=C/C(=C(\c2cc(C)c(O)c(Br)c2)c2ccccc2S(=O)(=O)O)C=C(Br)C1=O,inactive
17,Cc1ccc(S(=O)(=O)N2CCC(C(=O)OC(C)C(=O)NC3CCCCC3C)CC2)cc1C (stereo not given),inactive
18,CN(C)c1ccc2cc(S(=O)(=O)O)cc(O)c2c1,inactive
19,Cc1nc2ccccc2c2oc(C(=O)Nc3ccc4c(c3)OCCO4)cc12,inactive
20,Cc1cc([N+](=O)[O-])ccc1N1C(=O)c2ccc(C(=O)Nc3ccccc3C(=O)O)cc2C1=O,inactive
21,Nc1nn2c(-c3ccccc3)cc(=O)[nH]c2c1N=Nc1ccc(O)cc1,inactive
22,O=[N+]([O-])c1ccc(S(=O)(=O)Nc2nc(-c3ccccc3)cs2)cc1,inactive
23,O=C(O)c1ccc(N=N/C(=N\Nc2ccc(C(=O)O)cc2)c2ccccc2)cc1,inactive
24,O=C(O)CN1C(=O)/C(=C2\C(=O)N(Cc3ccccc3Cl)c3ccccc32)SC1=S,inactive
25,Cc1c(N)cc(N)cc1C(=O)O,inactive
